High-throughput results (PubChem)
Pf growth 48h = inhibits P. falciparum growth in the first generation, 48 h; hit rate 5.9% among 310,000; P. falciparum luciferase growth in erythrocytes, 48 h; Potency, µM (series often up to 28.7 µM), for the others: at the top dose activity change, negative = inhibition, usual class: inhibitors; further: potency means the concentration at half of the fitted maximal effect; on the % scale 0 is the no-effect control and ±100 the full control effect
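A one-generation exposure of luciferase-tagged malaria parasites in RPMI 1640/Albumax erythrocyte culture, 37 C and 5% CO2. Inhibition is inferred from decreased luminescence after adding detection reagent.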
Shiga inhibitor = Shiga toxin inhibition; Vero cells, Shiga toxin protein synthesis inhibition reporter; inhibition, % at 38.7 µM; hit rate 9.2% among 290,000; AID 2315; in the data active means inhibition mostly above about 28%, no sharp cut-off; inactive means mostly below about 43%; further: 0% is about no effect
Pf growth 96h = P. falciparum growth inhibition at 96 hours; P. falciparum luciferase reporter growth, 96 h; Potency, µM (titrated, usually from 28.7 µM), for the others: top-dose activity change, negative = inhibition, most hits filed as inhibitors; hit rate 6.9% among 320,000; AID 504834; further: potency means the concentration at half of the fitted maximal effect; on the % scale 0 is the no-effect control and ±100 the full control effect
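Erythrocytes infected with luciferase-expressing P. falciparum were dispensed at 2% hematocrit and 0.05% parasitemia (final), then incubated with compounds 96 hours at 37 C in 5% CO2. Luminescence after detection reagent addition reported growth.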
Cycloheximide cs = counter-screen for Shiga toxin inhibitors: cycloheximide protein synthesis inhibition; cell reporter, cycloheximide protein synthesis inhibition counterscreen; max response, %; hit rate 12% among 300,000; AID 2314; in the data active means max response mostly above about 13%, no sharp cut-off; inactive means mostly below about 14%; further: read at 38.3 µM for the half of the compounds with a filed dose; 0% is about no effect
* hit, by the source's call; i = inactive; ? = inconclusive; · = not tested or not shown; + = active, no number; [ ] = another dose, or the depositor's remark. Only some compounds are listed: those with a hit (about 21% of all), similar ones and a draw of the others. Unless noted, the call rests on the fitted dose curve; in most records, active means well fitted inhibition curve with a large enough effect; inconclusive means small, poorly fitted or top-dose-only effect, or another doubt; inactive means no such curve, though single readings can be large or run the other way.

SMILES	Pf growth 48h	Shiga inhibitor	Pf growth 96h	Cycloheximide cs
O=C(NCCc1ccccc1)C(=O)Nc1ccc2c(c1)OCCO2	113%	74*	?	27*
O=C(c1cc2ccccc2cc1O)N1CCN(c2cccc(Cl)c2)CC1	?	·	12µM*	·
CCOC(=O)N1CCN(Cc2nnc(-c3cccc(Br)c3)o2)CC1	3%	14	20%	-2
O=C(NC1C2CC3CC(C2)CC1C3)C1CC1 (configuration not stated)	7.4µM*	-7	27%	2
O=C(N/N=C/c1ccncc1)c1ccccc1	22%	55*	52%	21*
CC(C(=O)Nc1ccccc1-c1ccccc1)N(C)Cc1nc2ccccc2c(=O)[nH]1 (configuration not stated)	-17%	4	?	0
Cc1ccc(OCCCC(=O)Nc2cc(Cl)ccc2-n2cncn2)cc1	?	·	-21%	·
O=C(Nc1cccc(F)c1)Nc1ccccn1	98%	61*	·	49*
CN(C)c1ccc(/C=C2\SC(=S)N(Nc3ncc(C(F)(F)F)cc3Cl)C2=O)cc1	36%	-4	147%	-4
O=C(OCc1cc(Cl)ccc1OC(F)F)c1ccc([N+](=O)[O-])o1	-6%	-3	20%	-4
COc1ccc(OCCSc2nc(N)cc(N)n2)cc1	·	101*	255%	49*
COc1ccc(N2CCN(C(=O)C3CCN(S(=O)(=O)c4ccc(F)cc4)CC3)CC2)cc1	-35%	5	-13%	-3
O=C(Nc1ccc2c(c1)OCCO2)c1c(F)cccc1F	263%	74*	·	41*
CN1/C(=C\C(=O)COC(=O)c2ccc([N+](=O)[O-])o2)C(C)(C)c2ccccc21	?	18	13µM*	14
N#Cc1cc(C(=O)c2cc(Br)ccc2O)cn(C2CC2)c1=O	?	-20	?	-5
O=C(O)/C(=C\c1ccccc1OC(F)F)Sc1nnc(-c2ccc(F)cc2)o1	13%	-10	58%	0
O=C(NC(=S)Nc1nc(-c2ccccc2)cs1)c1cccnc1	-23%	1	12µM*	7
CCC1CN(C(=O)N2CCC(C(=O)NCc3ccc(OC)cc3OC)CC2)c2ccccc2O1 (configuration not stated)	-28%	-5	-9%	-6
CCCCN(C)c1nc(-c2ccco2)c2c(c1C#N)CC(C)(C)OC2	·	15	2.9µM*	-4
C(=N\N1CCN(Cc2ccccc2)CC1)/c1cccnc1	33%	28	6.6µM*	10
C/C(=N\OCC(=O)Nc1nc2ccccc2s1)c1ccccc1	4%	14	54%	10
CCC(=O)Oc1cccc(C(=O)Nc2cccc(NC(=O)c3ccco3)c2)c1	0%	14	-27%	4
C/C=C1\COC(C(=O)NCCN2CCOCC2)(C(F)(F)F)C=C1C=C(C)C (configuration not stated)	·	11	·	12
Cn1c(=N)n(CC(=O)c2cccs2)c2ccccc21	200%	149*	i	56*
CC(C)(C)C(=O)Nc1cc2c3c(c1)CCC(=O)N3CCC2	17%	11	9%	-4
SMILES	Pf growth 48h	Shiga inhibitor	Pf growth 96h	Cycloheximide cs
COc1cc(OC)cc(C(=O)Nc2nc3ccccc3[nH]2)c1	?	129*	·	59*
CCC1(c2ccccc2)NC(=O)N(CC(=O)N(C)Cc2c(F)cccc2Cl)C1=O (configuration not stated)	?	-2	?	1
CCOc1ccc(NC(=O)[C@@H]2CCCN2C(=O)c2cccs2)cc1S(=O)(=O)N1CCCCC1	?	·	9.3µM*	·
COc1ccc(S(=O)(=O)N2CCOCC2)cc1NC(=O)CN1CCC(Cc2ccccc2)CC1	12µM*	-13	4.7µM*	-3
c1ccc(-c2csc(NC3CCCCC3)n2)cc1	6%	148*	-62%	56*
Cc1cc(Cl)ccc1Nc1ncccc1C(N)=O	208%	69*	195%	69*
COCCNc1nc2nonc2nc1N(C)Cc1cccc2cnccc12	-14%	-6	5%	-2
O=[N+]([O-])c1cccc(C2Nc3cccc4cccc(c34)N2)c1	4.1µM*	12	-7%	9
O=C(N/C=C/c1ccccc1)c1ccccc1	?	·	-10%	·
Cc1ccc(C(=O)Nc2cc3[nH]c(=O)oc3cc2C)cc1	31%	24*	?	11
COc1cccc(NC(=O)COc2ccccc2)c1	75%	·	-8%	28*
COc1ccc(C2(c3ccc(OC)cc3)NC(=O)NC2=O)cc1	21%	-17	6%	-4
O=C1/C(=C\c2cc(Cl)c(O)c(Cl)c2)SC(=S)N1Cc1ccccc1	?	11	?	-6
COCCNC(=S)N1CCOCC1	16%	5	79%	-2
O=C(CCCOc1ccc(Cl)cc1)Nc1ccc(N2CCOCC2)cc1	-25%	8	-12%	3
COc1ccc(N2CCN(C(=O)CSc3ccc(C)cc3)CC2)cc1	2%	-17	?	-5
CCOc1cc(-c2nccc3cc(OC)c(OC)cc23)cc(OCC)c1OCC	10µM*	-2	11µM*	-2
N/C(=N\OC(=O)Cc1cccs1)c1ccc(Br)cc1	67%	81*	76%	50*
Cc1ccc(SCCCCN2CCNCC2)cc1	39%	+	12%	37*
COc1ccc(O)c(C(=O)c2cc(C(=O)NCCc3ccccc3)c(=O)n(CCc3ccccc3)c2)c1	?	19	?	32*
O=C(OCC(=O)N1c2ccccc2Sc2ccccc21)C1CC(=O)N(Cc2ccco2)C1 (configuration not stated)	-14%	10	11%	-4
CN(CC(=O)Nc1cccc(F)c1)C(=O)c1cc([N+](=O)[O-])ccc1N1CCOCC1	1%	·	6%	·
O=C(COC(=O)c1ncc(Cl)c(Cl)c1Cl)NC(=O)c1ccccc1	33%	·	31%	·
O=C(NC1=C(Nc2ccc(Cl)cc2)C(=O)c2ccccc2C1=O)c1ccccc1	0.13µM*	38	0.1µM*	24*
CCOc1ccc(C(=O)NCC2CCN(CC3CCCCC3)CC2)cc1	42%	-5	5.9µM*	1
SMILES	Pf growth 48h	Shiga inhibitor	Pf growth 96h	Cycloheximide cs
N#Cc1ccc(OCC(=O)N/N=C(\CCC(=O)O)c2cccs2)cc1	3%	-6	-16%	1
CS(=O)(=O)c1ccc(Cl)c(NC(=O)COC(=O)c2c(Cl)cccc2Cl)c1	?	20	-8%	-3
CCn1nnc(NC(=O)c2cccc(-c3cc4ccccc4oc3=O)c2)n1	45%	73*	·	40*
Cc1ccc(CNC(=O)[C@H]2C[C@@H]2[C@H](NP(=O)(c2ccccc2)c2ccccc2)c2ccccc2)o1	?	3	?	-1
O=[N+]([O-])c1ccc(C2Nc3cccc4cccc(c34)N2)cc1	-85%	-13	13µM*	1
CS(=O)(=O)Nc1cc2c3c(c1)CCC(=O)N3CCC2	1%	-7	36%	-3
O=c1sc(N2CCN(c3ccccc3F)CC2)nc2ccsc12	63%	56*	?	37*
Cc1nn(-c2ccccc2)c2[nH]c(=O)c(CNCc3ccc4c(c3)OCO4)cc12	4.7µM*	16	9%	10
CN(c1ccccc1)S(=O)(=O)c1ccc(Cl)c(C(=O)Nc2nc3ccccc3[nH]2)c1	?	-3	6.6µM*	-1
Clc1ccc(Nc2nc3cccnc3s2)cc1	45%	90*	107%	30*
O=C(Nc1ccc2oc(-c3ccccc3F)nc2c1)c1ccc2c(c1)OCCO2	-6%	72*	5%	28*
